TbPYK inhibitor: qHTS of Trypanosoma Brucei Inhibitors. pyruvate kinase (Trypanosoma brucei), Q57TT1. TbPYK enzyme, Kinase-Glo Plus ATP luminescence, 45 min. Potency, µM (titrated, usually from 76.8 µM), actives largely listed as inhibitors. 0.12% of 410,000 active; further: nearly all actives have a fitted effect of over 50% in size
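Readout: single end-point luminescence (Kinase-Glo Plus, 10 min). Reaction conditions were TbPYK/substrate plus 130 uM ADP, 45 min at RT, pH 7.2 TEA buffer. No-enzyme wells served as controls, and data were normalized before concentration-response fitting.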
LmPK inh: qHTS Assay for Inhibitors of Leishmania Mexicana Pyruvate Kinase (LmPK); purified LmPK, Kinase-Glo ATP luminescence, 1 h; Potency, µM (doses to about 57.5 µM), hits mostly inhibitors; Q27686; 0.37% of 290,000 active
Target sequence (Q27686 whole entry, looked up): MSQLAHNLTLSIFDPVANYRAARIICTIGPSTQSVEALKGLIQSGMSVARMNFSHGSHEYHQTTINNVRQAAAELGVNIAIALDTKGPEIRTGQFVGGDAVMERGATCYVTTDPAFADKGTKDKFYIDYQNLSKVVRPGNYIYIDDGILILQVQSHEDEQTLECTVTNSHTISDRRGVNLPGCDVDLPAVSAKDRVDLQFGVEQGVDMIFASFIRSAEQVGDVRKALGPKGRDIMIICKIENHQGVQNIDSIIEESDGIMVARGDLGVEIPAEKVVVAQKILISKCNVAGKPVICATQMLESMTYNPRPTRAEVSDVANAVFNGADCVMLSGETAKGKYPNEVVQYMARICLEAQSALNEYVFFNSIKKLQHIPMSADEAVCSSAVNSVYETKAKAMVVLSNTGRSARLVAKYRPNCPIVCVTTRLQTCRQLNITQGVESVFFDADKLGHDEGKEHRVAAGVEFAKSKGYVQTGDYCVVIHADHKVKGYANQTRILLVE
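ATP generated from ADP (0.1 mM) and PEP (0.5 mM) by 0.1 nM LmPK over 1 h at room temperature (pH 7.2 imidazole buffer) was detected by coupled luciferase luminescence. Values were normalized to uninhibited and no-enzyme wells.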
RE007 growth inh: qHTS Assay for Inhibitors of the HIV-1 protein Vpr; S. pombe RE007 Vpr strain, BacTiter-Glo ATP luminescence, 24 h; 0.21% of 360,000 active; Potency, µM (titrated, usually from 92.2 µM), usual class: inhibitors; active means well fitted falling curve with a large enough effect; inconclusive means small, poorly fitted or top-dose-only effect; inactive means no such curve, though single readings can be large or run the other way; further: nearly all actives have a fitted effect of over 50% in size
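Fission yeast strain RE007, carrying one chromosomally integrated HIV-1 vpr copy, was seeded at OD 0.01 in PMG+AL medium with 23 nL pinned compound. After 24 h at 30 °C and 99% humidity, viability was read by BacTiter-Glo luminescence.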
NS1 function inh: qHTS Assay for Inhibitors of Influenza NS1 Protein Function; Potency, µM (top dose mostly 46.1 µM); 0.4% of 270,000 active; calls by dose curve; further: actives are rising curves; nearly all actives have a fitted effect of over 50% in size
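Compounds were scored for reversing the slow growth caused by influenza A NS1 in S. cerevisiae, measured by optical density at 600 nm. Assay medium contained 2% galactose at pH 6.0; NS1-free yeast of the same strain were the positive control.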
Numbers stand for hits; [ ] = dose if it differs, or a comment. This is a sample that favours compounds with a hit; in the whole collection about 0.77% have one here. Unless noted, the call rests on the fitted dose curve; in most records, active means well fitted curve in the direction sought with a large enough effect; inconclusive means small, poorly fitted or top-dose-only effect, or another doubt; inactive means no such curve, though single readings can be large; an effect the other way counts as inactive or inconclusive.

For Cc1ccc(-n2c(=O)c3ccccc3n(CC(=O)Nc3cccc(C(F)(F)F)c3)c2=O)cc1 the results were TbPYK inhibitor inactive.
Screening N#CC1C(=O)c2ccccc2C1c1ccccc1 (stereo not drawn) returned TbPYK inhibitor inactive and RE007 growth inh 8.91µM.
For CCN1CCOC(CC(=O)Nc2cccc([N+](=O)[O-])c2)C1=O (stereo not drawn) the results were TbPYK inhibitor inactive, LmPK inh inactive, RE007 growth inh inconclusive and NS1 function inh inactive.
COc1ccc(OC)c(CNC(=O)C(C)n2c(C)c3cnn(-c4ccccc4)c(=O)c3c2C)c1 (stereo not drawn) was read as TbPYK inhibitor inactive.
For Cc1ccc(NC(=O)C(=O)NCCc2sc(-c3ccc(Cl)cc3)nc2C)cc1C the results were TbPYK inhibitor inactive.
Screening COc1cc(/C=N/N(C)c2ccccc2)cc(Cl)c1O returned TbPYK inhibitor inactive, LmPK inh inactive, RE007 growth inh 28.2µM and NS1 function inh inactive.
Screening COc1ccccc1-n1c(-c2ccccc2)n[nH]c1=S returned TbPYK inhibitor 6.3µM, LmPK inh inactive, RE007 growth inh inactive and NS1 function inh inactive.
For CCCCCC(O)C1C(=O)OC(C)C(O)\C=C/C=C\C=C/C=C\C=C(\C)C(O)C(O)C(O)CC(O)CC(O)CC(O)CC(O)CC1O (stereo not drawn) the results were TbPYK inhibitor inactive.
For Cc1cc(Cl)ccc1Nc1sc(C(=O)c2cc3cc(Cl)ccc3o2)c(N)c1C#N the results were NS1 function inh inactive.
`CCN1C(=O)CC(N2CCC(C(=O)OC)CC2)C1=O` (stereo not drawn) gave TbPYK inhibitor inactive, LmPK inh inactive, RE007 growth inh inactive and NS1 function inh inactive.
`Fc1c(F)c(F)c(N/N=C/c2c[nH]c3ccccc23)c(F)c1F` gave TbPYK inhibitor inactive, LmPK inh inactive, RE007 growth inh 15.8µM and NS1 function inh inactive.
For COC(=O)C1=C(C)NC(=O)/C1=C\c1cc(C)n(-c2cc(C)cc(C)c2)c1C the results were TbPYK inhibitor inactive, LmPK inh inactive, RE007 growth inh 10µM and NS1 function inh inactive.
`O=S(=O)(c1ccccc1)N1CCN(Cc2ccccc2C(F)(F)F)CC1` gave TbPYK inhibitor inactive, LmPK inh inactive, RE007 growth inh inactive and NS1 function inh inactive.
Cc1[nH]n(-c2ccccc2)c(=O)c1C(C[N+](=O)[O-])c1ccccc1Cl (stereo not drawn) was read as TbPYK inhibitor inactive, LmPK inh inactive, RE007 growth inh 32µM and NS1 function inh inactive.
`O=C(O)C(O)(c1ccc(-c2ccccc2)cc1)c1ccc(-c2ccccc2)cc1` gave NS1 function inh inactive.
Screening COc1cc(/C=C2\SC(=O)N(CC(=O)Nc3cccc(C)c3)C2=O)cc([N+](=O)[O-])c1O returned TbPYK inhibitor inactive, LmPK inh inactive and RE007 growth inh inactive.
Screening CCN1/C(=C/c2ccc3cc(C)ccc3[n+]2CC)Sc2ccc3sccc3c21 returned TbPYK inhibitor inconclusive and RE007 growth inh inactive.
For O=C1N=c2ccc([N+](=O)[O-])cc2=C1c1sc(=O)[nH]c1O the results were TbPYK inhibitor inactive, LmPK inh inconclusive, RE007 growth inh inactive and NS1 function inh inactive.
Screening CCN1/C(=C/C(C)=C/c2sc3ccccc3[n+]2CC)Sc2ccccc21 returned TbPYK inhibitor inconclusive, LmPK inh inactive, RE007 growth inh 7.1µM and NS1 function inh inactive.
`C[C@H]1C[C@@H]2[C@H]([C@@H](O)C[C@@]3(C)[C@H]2CC[C@]3(O)C(=O)COC(=O)CCC(=O)O)[C@@]2(C)C=CC(=O)C=C12` gave TbPYK inhibitor inactive.
`O=C(O)c1ccc2nc(-c3ccco3)c(-c3ccco3)nc2c1` gave TbPYK inhibitor inconclusive, LmPK inh inactive, RE007 growth inh inactive and NS1 function inh inactive.
For Oc1[nH]c(=S)sc1C=C1N=c2ccccc2=N1 the results were TbPYK inhibitor inconclusive, LmPK inh 15.8µM, RE007 growth inh inactive and NS1 function inh inactive.
For CN1C=C/C(=C\c2cc[n+](C)c3ccccc23)c2ccccc21 the results were TbPYK inhibitor inactive, LmPK inh inactive and RE007 growth inh 3.2µM.
`O=C(Nc1ccccn1)c1ccc(C(=O)c2ccccc2)cc1` gave TbPYK inhibitor inactive and RE007 growth inh inactive.
`Oc1ccc(/C=C/c2ccc3ccccc3n2)cc1` gave TbPYK inhibitor inconclusive, LmPK inh 7.1µM and RE007 growth inh inconclusive.
`COC(=O)C1=C(C)NC(C)=C(C(=O)OC)C1c1ccc2ccccc2n1` gave TbPYK inhibitor inactive, LmPK inh inactive, RE007 growth inh inactive and NS1 function inh inactive.
CCN1C(=O)/C(=C/C=C2\C=CN(CC)c3ccccc32)SC1=S was read as TbPYK inhibitor inconclusive, LmPK inh 18µM, RE007 growth inh inactive and NS1 function inh inactive.
`COc1ccc(C2C(=O)N(C3CCC(C)CC3)CC(=O)N2Cc2ccc(C)cc2)cc1OC` (stereo not drawn) gave TbPYK inhibitor inactive.
Cc1cc(C(=O)COC(=O)c2ccccc2O)c(C)n1CC1CCCO1 (stereo not drawn) was read as TbPYK inhibitor inactive and RE007 growth inh inconclusive.
Cc1ccc(N2Cc3ccccc3C2=O)cc1 was read as TbPYK inhibitor inconclusive, LmPK inh inconclusive, RE007 growth inh inconclusive and NS1 function inh inactive.
Screening CCCN1C(=O)S/C(=C\c2ccc(N3CCOCC3)cc2C)C1=O returned LmPK inh inactive and NS1 function inh 5µM.
Screening CCOC(=O)C(=O)Nc1cc(C)on1 returned TbPYK inhibitor inactive, LmPK inh 15.8µM, RE007 growth inh inactive and NS1 function inh inactive.
For COc1ccc(/C=C2/SC(c3ccc(C)cc3)=NC2=O)cc1OC the results were TbPYK inhibitor inconclusive, LmPK inh inconclusive, RE007 growth inh inactive and NS1 function inh inactive.
`S=c1[nH]nc(-c2ccc(Cl)cc2Cl)n1-c1ccc2c(c1)OCCO2` gave TbPYK inhibitor 6.3µM, LmPK inh inconclusive, RE007 growth inh inactive and NS1 function inh inactive.
Cc1ccc(CNC(=O)c2ccc(S(=O)(=O)N3CCCCCC3)cc2)cc1 was read as TbPYK inhibitor inactive and RE007 growth inh inactive.
CC1(NC(=O)N2CCCCC2)CCS(=O)(=O)C1 (stereo not drawn) was read as TbPYK inhibitor inactive, LmPK inh inactive, RE007 growth inh inactive and NS1 function inh inactive.
O=C(O)c1ccc2nc3c(nc2c1)-c1ccccc1C3=O was read as TbPYK inhibitor 31.6µM, LmPK inh inconclusive and RE007 growth inh inactive.
Cc1ccc(C(=O)Nc2nc3c(s2)CCCC3)o1 was read as TbPYK inhibitor inactive, LmPK inh 25µM, RE007 growth inh inconclusive and NS1 function inh inactive.
CCOC(=O)c1c(C)oc2c1c(C(c1ccncc1)N1CCOCC1)c(O)c1ccccc12 (stereo not drawn) was read as TbPYK inhibitor inactive, LmPK inh inactive, RE007 growth inh 39.8µM and NS1 function inh inactive.
O=C(O)c1cc(N=Nc2ccc([N+](=O)[O-])cc2)ccc1O was read as NS1 function inh inactive.
Screening Cc1cc(C)cc(NC(=O)CSc2nccn2C2CCCC2)c1 returned TbPYK inhibitor inactive.
Screening CC(C)c1ccc2oc3nc(N)c(C(=O)O)cc3c(=O)c2c1 returned TbPYK inhibitor inconclusive and LmPK inh 7.08µM.
